From PubChem BioAssay (NCATS) come the findings set out here.

A short description of experiment [1]: qHTS drug screen for cell cycle checkpoint inhibitors in PARPi-resistant BRCA-mutant ovarian cancer cell lines. (AID 1963452; calls by dose curve). The following applies: PEO1/OlaR viability, CellTiter-Glo luminescence, 96 h, stronger effect = lower value. An outline of the steps: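 PEO1, PEO4 and PEO1/OlaR ovarian cancer cells, 600 per well, exposed 96 h at 37C to a dilution series. Viability read by CellTiter-Glo luminescence, normalized to DMSO and empty wells; activity summarized as Z-AUC.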

Experiment [2] in a line: qHTS profiling for inhibitors of Plasmodium falciparum proliferation (AID 504749). Further: nearly all actives have a fitted effect of over 60% in size. Further: potency means the concentration at half of the fitted maximal effect.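 On activity, negative = inhibition: 0% = DMSO vehicle and full inhibition = artemisinin control.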 The settings on record: P. falciparum in erythrocytes, SYBR Green DNA, 72 h. An outline of the steps:
(§1)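 In a 72 h erythrocytic culture (37 C, humidified, 5% CO2) at 2.5% hematocrit and 0.3% starting parasitemia, compounds were tested; SYBR Green I in detergent lysis buffer stained parasite DNA overnight.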

Experiment [3] deals with 3D7. Described as above. The following applies: P. falciparum in erythrocytes, SYBR Green DNA, 72 h; series mostly up to 28.7 µM. An outline of the steps: as §1
The subject of experiment [4] is 7G8. Described as above. The following applies: P. falciparum in erythrocytes, SYBR Green DNA, 72 h; series mostly up to 28.7 µM. An outline of the steps: as §1
For experiment [5], the system named is AA1029. Described as above. The following applies: P. falciparum in erythrocytes, SYBR Green DNA, 72 h; series mostly up to 28.7 µM. An outline of the steps:
as §1

For experiment [6], the system named is AS120. The experiment is described as above. The settings on record: P. falciparum in erythrocytes, SYBR Green DNA, 72 h; series mostly up to 28.7 µM. An outline of the steps:
as §1

In experiment [7] the test system is ATS189. The experiment is described as above. The settings on record: P. falciparum in erythrocytes, SYBR Green DNA, 72 h; series mostly up to 28.7 µM. An outline of the steps: as §1
The test system of experiment [8] is ATS95. The experiment is described as above. The following applies: P. falciparum in erythrocytes, SYBR Green DNA, 72 h; series mostly up to 28.7 µM. An outline of the steps:
as §1

The subject of experiment [9] is C2A. The experiment is described as above. The settings on record: P. falciparum in erythrocytes, SYBR Green DNA, 72 h; series mostly up to 28.7 µM. An outline of the steps: as §1
Experiment [10] deals with CP185. Described as above. The following applies: P. falciparum in erythrocytes, SYBR Green DNA, 72 h; series mostly up to 28.7 µM. An outline of the steps:
as §1

For experiment [11], the system named is CP191. The description is as above. The following applies: P. falciparum in erythrocytes, SYBR Green DNA, 72 h; series mostly up to 28.7 µM. An outline of the steps:
as §1

The subject of experiment [12] is CP192. The experiment is described as above. The settings on record: P. falciparum in erythrocytes, SYBR Green DNA, 72 h; series mostly up to 28.7 µM. An outline of the steps: as §1
Experiment [13] has as its system CP194. The experiment is described as above. The settings on record: P. falciparum in erythrocytes, SYBR Green DNA, 72 h; series mostly up to 28.7 µM. An outline of the steps: as §1
The subject of experiment [14] is CP201. Described as above. The settings on record: P. falciparum in erythrocytes, SYBR Green DNA, 72 h; series mostly up to 28.7 µM. An outline of the steps:
as §1

The nature of experiment [15]: qHTS for identification of novel therapeutic agents for treatment of microphthalmiaassociated transcription factor (MiT) renal cell carcinoma (RCC) (AID 1963991). The following applies: CellTiter-Glo, 48 h, stronger effect = lower value. An outline of the steps:
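Three TFE3-fusion RCC cell lines (UOK109, UOK124, UOK145), 500 cells/well, were exposed to the 1912-compound MIPE 4.0 library for 48 hours at 37 C. Viability was read by CellTiter-Glo luminescence, normalised to DMSO (100%) and empty wells (0%), with 11-concentration curve fits.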
A general note: Quantitative high-throughput screening tests each substance at several concentrations.

The mark [16] stands for this setting: measured here: PEO1 parental Z-AUC.
[17] abbreviates: at 28.7 µM (top of the series), parasite line A.
The mark [18] stands for this setting: at 28.7 µM (top of the series), parasite line B.
Setting [19] is: TFE3-RCC UOK109 viability, measured here: UOK109 Z-AUC.
[20] abbreviates: TFE3-RCC viability, measured here: UOK124 Z-AUC.
Where [21] appears, read: TFE3-RCC viability, measured here: UOK145 Z-AUC.

Each structure is given as a SMILES string. Inconclusive results are not listed. Activity calls are given as the source filed them. Unless noted, the call rests on the fitted dose curve; in most records, active means well fitted inhibition curve with a large enough effect; inconclusive means small, poorly fitted or top-dose-only effect; inactive means flat fitted curve, though single readings scatter.

Regarding `CCN(CC)CCOc1ccc(Cc2ccccc2)cc1`, the Z-AUC in [1] is 1.12 (inactive); in [1] (setting [16]) it was 0.729; in experiment [1] (measured here: PEO4 Z-AUC) it was 0.289. The activity, negative = inhibition is 8.39% (inactive) in [2] (setting [17]) and 6.88% (inactive) in experiment [2] (setting [18]). Moreover, the Potency entry in experiment [3], in experiment [5], in [6], in [7], in experiment [8] and in experiment [9] was “inactive” throughout. In addition, the Potency entry in [10], in experiment [11], in experiment [12], in experiment [13] and in experiment [14] was “inactive” each time. In experiment [4], the Potency was 12600 nM (active).
As to `CN(C)c1ccc2nc3ccc(=[N+](C)C)cc-3sc2c1`, the Z-AUC in [1] was -0.652 (inactive); in experiment [1] (setting [16]) it was -0.738; in [1] (measured here: PEO4 Z-AUC) it was -0.606. For the same compound, the Potency is 44.7 nM (active) in experiment [2] (parasite line A); 63.1 nM (active) in experiment [2] (parasite line B); 39.8 nM (active) in experiment [3]; 2.8 nM (active) in experiment [4]; 79.4 nM (active) in [5]; 63.1 nM (active) in experiment [6]. The Potency in [7] was 79.4 nM (active); in [8] it was 70.8 nM (active); in [9], 141 nM (active); in experiment [10], 89.1 nM (active); in experiment [11] it was 79.4 nM (active); in [12], 67.5 nM (active). For the same compound, the figures for the Potency in [13] and in experiment [14] were 75.7 nM (active) and 67.5 nM (active), respectively.
`O=C(O)c1cccc(-c2noc(-c3ccccc3F)n2)c1`: the Z-AUC in experiment [1] was 0.225 (inactive); in experiment [1] (setting [16]), 0.852; in experiment [1] (measured here: PEO4 Z-AUC), 1.3. Further, the activity, negative = inhibition in [2] (setting [17]) is -1.01% (inactive); in experiment [2] (setting [18]) it was 10.4% (inactive). The Potency entry in [3], in experiment [4], in [5], in [6], in [7] and in experiment [8] was “inactive” throughout. The Potency entry in experiment [9], in experiment [10], in experiment [11], in experiment [12], in [13] and in experiment [14] was “inactive” throughout.
On to `COc1ccc2cc([C@H](C)C(=O)O)ccc2c1`, for which the Z-AUC was -0.4 (inactive) in [1], -0.248 in [1] (setting [16]) and -0.0585 in [1] (measured here: PEO4 Z-AUC). Further, the results for the z-score in experiment [15] (setting [19]), in experiment [15] (setting [20]) and in [15] (setting [21]) were 1.29, 0.689 and 0.68, respectively. Also, the activity, negative = inhibition in [2] (at 12.8 µM (top of the series), parasite line A) was 6.49% (inactive); in experiment [2] (at 12.8 µM (top of the series), parasite line B), -0.339% (inactive). The Potency entry in experiment [4], in experiment [5], in experiment [6], in [7], in experiment [8] and in experiment [9] was “inactive” in each case. For the same compound, the Potency entry in [10], in experiment [11], in experiment [12], in experiment [13] and in [14] was “inactive” throughout.
As to `CC(C)[C@H](N)C(=O)OCCOCn1cnc2c(=O)[nH]c(N)nc21`, the figures for the Z-AUC in experiment [1], in experiment [1] (setting [16]) and in [1] (measured here: PEO4 Z-AUC) were 1.05 (inactive), 0.583 and 0.722, respectively. Further, the z-score in [15] (setting [19]) stood at 0.0968; in [15] (setting [20]) it was 0.361; in [15] (setting [21]) it was 0.522. Moreover, the results for the activity, negative = inhibition in experiment [2] (setting [17]) and in experiment [2] (setting [18]) were -1.13% (inactive) and 7.31% (inactive), respectively. Besides, the Potency entry in [3], in [5], in experiment [6], in experiment [7], in experiment [8] and in experiment [9] was “inactive” in each case. Further, the Potency result in experiment [10], in [11], in experiment [12], in experiment [13] and in experiment [14] was “inactive” throughout.
In the case of `O=C(NC(Cc1cc(=O)[nH]c2ccccc12)C(=O)O)c1ccc(Cl)cc1` (stereo unspecified), the figures for the Z-AUC in [1], in experiment [1] (setting [16]) and in [1] (measured here: PEO4 Z-AUC) were -0.00865 (inactive), 0.872 and 1.04, respectively. Besides, the activity, negative = inhibition is 1.94% (inactive) in experiment [2] (setting [17]) and -14.9% (inactive) in experiment [2] (setting [18]). Moreover, the Potency result in [3], in [4], in [5], in experiment [6], in experiment [7] and in [8] was “inactive” throughout. Besides, the Potency entry in experiment [9], in experiment [10], in [11], in experiment [12], in experiment [13] and in [14] was “inactive” in each case.
